Reference: PubChem BioAssay AID504321 (NMMLSC, 2011)

Test: yeast MEP2-GFP fusion level changes, TOR pathway – flow cytometry, third cherry pick, S. cerevisiae, confirmation (AID 504321);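 further: median per-cell GFP fluorescence by flow cytometry across all yeast cells; ratio of sample to DMSO median GFP so 100% equals the DMSO level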
Conditions: S. cerevisiae MEP2-GFP strain, 3 h, at 10 µM, active compounds read high;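 active means GFP response vs DMSO above 150% with enough events counted; inconclusive means fewer than 70 events counted for a yeast strain; inactive means the rest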

GFP response vs DMSO, inactive:
COc1ccccc1OCc1cc(C(=O)N2CCN(C)C(c3ccccc3)C2)no1 (centres undefined) 110%, COc1ccc(NC(=O)O/N=C2/CCCc3ccc(OC)cc32)cc1 112%, CCC(C)Nc1nc(N)c([N+](=O)[O-])c(Nc2cc(OC)ccc2OC)n1 (centres undefined) 114%, O=C(Nc1ccccc1Cl)ON=C1c2ccccc2-c2ccccc21 108%, O=C(O)CCCCCNc1ncnc2ccc(Br)cc12 101%, OCc1ccnc2c(O)cccc12 108%, C[n+]1cccc2c(Br)ccc([O-])c21 114%, FC(F)Oc1cccc2cccnc12 110%, CCCOCc1ccc(O)c2ncccc12 110%, Nn1cnc2c(c1=O)C1(CCCCC1)Cc1ccccc1-2 116%, COc1ccccc1Nc1nc(NCC(C)C)nc(N)c1[N+](=O)[O-] 114%, Cc1ccc(Nc2nc(N)[nH]c(=O)c2N=O)cc1 108%, CCC(=O)Nn1cnc2c(c1=O)C1(CCCCC1)Cc1ccccc1-2 110%, COc1ccc(Nc2nc(NN)nc(C)c2[N+](=O)[O-])cc1 101%, OCCN1CCN(c2ncnc3ccc(Br)cc23)CC1 112%, Cn1c(NCCCO)nc2c(c1=O)C1(CCCCC1)Cc1ccccc1-2 112%, COc1ccc(N/C=C/C(=O)c2ccc(Cl)cc2)cc1 116%, Nc1[nH]c(=O)nc(Nc2ccccc2)c1N=O 108%, Nc1c(C(=O)O)ccc2c1C(=O)c1ccccc1C2=O 127%
